Hits are enriched below; roughly 7.5% of the tested compounds scored in any of these assays.
FLuc modulator: qHTS profiling assay for firefly luciferase inhibitor/activator using purifed enzyme and Km concentrations of substrates (counterscreen for miR-21 project); Luciferin 4-monooxygenase (Photinus pyralis), P08659; purified FLuc, Km substrates, luminescence inhibition; Potency, µM (doses to about 57.5 µM), hits mostly inhibitors; 6.9% of 360,000 active; also: nearly all actives have a fitted effect of over 55% in size
Target sequence (P08659 whole entry, looked up): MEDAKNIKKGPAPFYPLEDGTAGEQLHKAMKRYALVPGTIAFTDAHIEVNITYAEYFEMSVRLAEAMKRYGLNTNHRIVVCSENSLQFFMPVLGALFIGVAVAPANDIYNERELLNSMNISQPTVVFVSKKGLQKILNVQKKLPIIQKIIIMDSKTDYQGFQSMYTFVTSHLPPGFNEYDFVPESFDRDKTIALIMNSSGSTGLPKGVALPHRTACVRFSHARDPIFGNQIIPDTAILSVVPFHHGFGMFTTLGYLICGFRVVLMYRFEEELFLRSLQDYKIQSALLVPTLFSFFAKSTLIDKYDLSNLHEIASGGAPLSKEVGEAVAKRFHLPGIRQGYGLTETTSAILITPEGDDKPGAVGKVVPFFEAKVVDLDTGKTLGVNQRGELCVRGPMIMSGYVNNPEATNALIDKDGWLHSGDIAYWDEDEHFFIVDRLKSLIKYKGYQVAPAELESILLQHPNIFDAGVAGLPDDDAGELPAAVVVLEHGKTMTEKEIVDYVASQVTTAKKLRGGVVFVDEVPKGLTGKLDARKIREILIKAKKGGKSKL
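Purified P. pyralis luciferase, 10 nM final, with Km-level 10 uM D-luciferin and 10 uM ATP in 50 mM Tris acetate pH 7.5, 10 mM Mg acetate, 0.01% Tween-20, 0.05% BSA; 6-point qHTS titration about 60 µM downward; luminescence read.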
Rab9 promoter act: qHTS Assay for Rab9 Promoter Activators | Huh7 Rab9 promoter-luciferase reporter, luminescence, 24 h | Potency, µM (series often up to 9.22 µM), most hits filed as activators | 2.8% of 320,000 active | AID 485297, 2010; also: nearly all actives have a fitted effect of over 60% in size
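Huh7 cells stably carrying a Rab9 promoter-luciferase reporter, 1500 cells per well in OP-MEM I with 10% FBS, treated with compound 24 hours at 37C. Luciferase activity read by luminescence after 10 minutes with Amplite reagent.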
NPC1 promoter act: qHTS Assay for NPC1 Promoter Activators | Huh7 NPC1 promoter luciferase reporter, 24 h | Potency, µM (doses to about 9.22 µM), usual class: activators | 2.4% of 320,000 active | AID 485313, 2010; also: nearly all actives have a fitted effect of over 60% in size
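Luminescence read-out of NPC1 promoter-driven luciferase in stably transfected Huh7 cells; compounds delivered in DMSO and left 24 h at 37C, 5% CO2, qHTS titration format.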
SMN2 splice enh: qHTS Assay for Enhancers of SMN2 Splice Variant Expression; Potency, µM (top dose mostly 46.1 µM), usual class: activators; HEK293 SMN2-luciferase splicing reporter, luminescence, 30-36 h; 2.8% of 210,000 active; also: nearly all actives have a fitted effect of over 55% in size
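HEK293 cells carry an SMN2 […]–luciferase reporter in which exon 7 inclusion puts luciferase in frame. Cells were plated 10-12 h before compound addition, then incubated 30-36 h at 37C. ONE-Glo luminescence was read; sodium butyrate at 4.5 mM final served as control.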
Luc counter: Counterscreen for Luciferase (Kinase-Glo TM) Inhibition; Kinase-Glo luciferase, ATP luminescence, 8 min; Potency, µM (titrated, usually from 38.3 µM), most hits filed as inhibitors; 0.28% of 200,000 active; also: nearly all actives have a fitted effect of over 60% in size
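Compounds were added to a substrate mix at pH 7.2 (50 mM imidazole, 10 uM ATP, within the enzyme's linear range), followed by Kinase-Glo detection reagent; luminescence was measured after 8 minutes at ambient temperature.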
ELG1 genotoxic: qHTS screen for small molecules that induce genotoxicity in human embryonic kidney (HEK293T) cells expressing luciferase-tagged ELG1; Potency, µM (top dose mostly 46 µM), usual class: activators; 1.3% of 330,000 active; HEK293T ELG1-luciferase reporter, luminescence, 16 h; also: nearly all actives have a fitted effect of over 60% in size
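16 hr compound incubation (37 °C, 5% CO2) of HEK293T cells carrying luciferase-tagged ELG1; luciferase then measured by ONE-Glo luminescence after 30 min at RT.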
Of the large screens only hits and unclear results are named; the others gave an inactive call. Calls follow the shape of the dose curve; as a rule, active = well fitted curve in the direction sought with a large enough effect; inconclusive = small, poorly fitted or top-dose-only effect, or another doubt; inactive = no such curve, though single readings can be large; an effect the other way counts as inactive or inconclusive.

Cc1ccc(-c2cc(C(=O)NCCCN3CCOCC3)c3ccccc3n2)cc1C	FLuc modulator 12µM (no result: SMN2 splice enh, Luc counter)
O=C(Nc1ccccn1)c1ccco1	FLuc modulator inconclusive, Rab9 promoter act inconclusive, NPC1 promoter act inconclusive, SMN2 splice enh inconclusive
CCCC(=O)Nc1nnc(S(=O)(=O)N(C)c2ccccc2)s1	FLuc modulator 0.849µM (no result: Rab9 promoter act, NPC1 promoter act, SMN2 splice enh, Luc counter, ELG1 genotoxic)
CCOC(=O)C1CCCN(C/C(O)=C(\C#N)c2nc(-c3ccc(Cl)cc3)cs2)C1 (stereo unspecified)	none
O/N=C/c1ccc2ccccc2c1	none (no result: SMN2 splice enh)
Cc1ccc(-c2cc3nccc(-c4cc([N+](=O)[O-])ccc4O)n3n2)cc1	FLuc modulator inconclusive (no result: Rab9 promoter act, NPC1 promoter act, Luc counter, ELG1 genotoxic)
Cc1oc2ncnc(N3CCCCC3)c2c1C(=O)NCC1CCN(Cc2cccc(F)c2)CC1	none (no result: Rab9 promoter act, NPC1 promoter act, SMN2 splice enh, Luc counter, ELG1 genotoxic)
CC(C)c1ccc(C2=CC(c3cccc(Cl)c3)n3c(nc4ccccc43)N2)cc1 (stereo unspecified)	FLuc modulator 21µM (no result: Rab9 promoter act, NPC1 promoter act, SMN2 splice enh, Luc counter, ELG1 genotoxic)
COc1ccc(-n2c(SCc3ccccc3F)nc3c([nH]c4ccccc43)c2=O)cc1OC	none (no result: Rab9 promoter act, NPC1 promoter act, SMN2 splice enh, Luc counter, ELG1 genotoxic)
CC(=O)Nc1ccc(Nc2nc(-c3sc(NC(C)=O)nc3C)cs2)cc1	FLuc modulator inconclusive (no result: SMN2 splice enh, Luc counter)
Cc1cc(=O)oc2cc(NC(=O)c3cccc(F)c3)ccc12	Rab9 promoter act 1.41µM, NPC1 promoter act inconclusive (no result: SMN2 splice enh, Luc counter)
CCc1ccc(OCc2nc(-c3ccc(OC)cc3)no2)c(Br)c1	none (no result: Rab9 promoter act, NPC1 promoter act, SMN2 splice enh, Luc counter, ELG1 genotoxic)
O=C1NC2(CCCCC2)C(=O)N1/N=C/c1ccc(O)cc1O	FLuc modulator 17µM
Cn1c(=NC(=O)CCl)sc2ccccc21	ELG1 genotoxic inconclusive
CCCCN(C)CCNC(=O)C1CCCN(S(=O)(=O)c2ccc3c(c2)oc(=O)n3C)C1 (stereo unspecified)	none (no result: Rab9 promoter act, NPC1 promoter act, Luc counter, ELG1 genotoxic)
CCOc1ccccc1CN1CCc2nc(N3CCN(C)CC3)ncc2C1	none (no result: Rab9 promoter act, NPC1 promoter act, SMN2 splice enh, Luc counter, ELG1 genotoxic)
COc1ccc(OC)c(NC(=O)c2cc(C3CC3)nc3c2c(C)nn3-c2ccc(C)cc2)c1	none (no result: Rab9 promoter act, NPC1 promoter act, SMN2 splice enh, Luc counter, ELG1 genotoxic)
CCCC(=O)c1ccc2c(c1)OCCO2	FLuc modulator inconclusive
CCc1ccc(C2=CC(c3cccc(OC)c3OC)n3c(nc4ccccc43)N2)cc1 (stereo unspecified)	FLuc modulator 4.3µM (no result: Rab9 promoter act, NPC1 promoter act, SMN2 splice enh, Luc counter, ELG1 genotoxic)
Cc1ccsc1/C=N/Nc1cccc(C(=O)O)c1	FLuc modulator 0.11µM, Rab9 promoter act 0.0032µM, NPC1 promoter act 3.2µM, SMN2 splice enh 0.1µM, ELG1 genotoxic inconclusive
CCC(=O)Nc1nc(C)c(-c2csc(Nc3cccc(C(=O)O)c3)n2)s1	FLuc modulator 11µM
Cc1ccc(C(=O)Nc2ccc(S(=O)(=O)NC3=NCCCCC3)cc2)c(C)c1	FLuc modulator 12µM (no result: SMN2 splice enh, Luc counter)
Cc1ccc(C(=O)Nc2ncc(C)s2)s1	FLuc modulator 0.85µM, Rab9 promoter act inconclusive, NPC1 promoter act 0.45µM, ELG1 genotoxic inconclusive (no result: SMN2 splice enh, Luc counter)
COc1ccc(N2CCN(C(CNC(=O)C(=O)NCCCN(C)C)c3cccnc3)CC2)cc1 (stereo unspecified)	none (no result: Rab9 promoter act, NPC1 promoter act, SMN2 splice enh, Luc counter, ELG1 genotoxic)
CC1CCCN(C(=O)Cn2ncc3c([nH]c4ccccc43)c2=O)C1 (stereo unspecified)	none (no result: Rab9 promoter act, NPC1 promoter act, SMN2 splice enh, Luc counter, ELG1 genotoxic)
Cc1cc(NCCCN2CCOCC2)n2ncc(-c3ccc(Cl)cc3)c2n1	FLuc modulator 16.9µM, Rab9 promoter act inconclusive, NPC1 promoter act inconclusive, ELG1 genotoxic inconclusive
COc1ccccc1N1CCN(C2=Nc3cccc4cccc2c34)CC1	FLuc modulator 3.4µM, Rab9 promoter act inconclusive, NPC1 promoter act inconclusive (no result: SMN2 splice enh)
O=C(O)C=C1CCN(c2ncc(C(F)(F)F)cc2Cl)CC1	FLuc modulator 19µM, Rab9 promoter act inconclusive, NPC1 promoter act inconclusive
O=C(CSc1nc(=O)n(Cc2ccco2)c2c1CCC2)NCc1ccc(F)cc1	none (no result: Rab9 promoter act, NPC1 promoter act, SMN2 splice enh, Luc counter, ELG1 genotoxic)
COc1ccc(/C=N/Nc2nc(-c3ccc(C)cc3)c(NC(C)=O)s2)cc1OC	FLuc modulator 3µM, ELG1 genotoxic inconclusive (no result: SMN2 splice enh, Luc counter)
CCCCOc1ccc(Cn2c(=O)sc3ccccc32)cc1	none (no result: Rab9 promoter act, NPC1 promoter act, Luc counter, ELG1 genotoxic)
CCOc1ccc(C2=CC(c3cccc(Br)c3)n3c(nc4ccccc43)N2)cc1Cl (stereo unspecified)	FLuc modulator 13µM (no result: Rab9 promoter act, NPC1 promoter act, SMN2 splice enh, Luc counter, ELG1 genotoxic)
O=C(Nc1ccc(NC(=O)c2ccco2)nc1)c1ccccn1	FLuc modulator 6µM, Rab9 promoter act 0.71µM, NPC1 promoter act 0.45µM, SMN2 splice enh 14µM, Luc counter 10µM, ELG1 genotoxic inconclusive
CCOC(=O)Cn1cnc(-c2ccc([N+](=O)[O-])cc2)c1	FLuc modulator 12µM, Rab9 promoter act inconclusive, SMN2 splice enh inconclusive, ELG1 genotoxic inconclusive
